Screening data deposited in PubChem by Johns Hopkins Ion Channel Center.
KCNQ2 pot: KCNQ2 (rat) channel potentiation | CHO-K1 KCNQ2, FluxOR thallium flux fluorescence; active compounds read high | AID 2239 | actives 0.54% (n = 310,000) | B-score at 10 µM | O88943;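 active = fluorescence ratio B-score at least 3 SD of library B-scores, with initial fluorescence B-score within 3 of them, cut at about 5.3 in these data; same plate scores as AID 2156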;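 note: B-score of peak minus minimum over baseline fluorescence ratio after K+ and Tl+ stimulus; positive B-score means potentiation of KCNQ2 with more thallium influx and brighter signal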
Target sequence (O88943 whole entry, looked up): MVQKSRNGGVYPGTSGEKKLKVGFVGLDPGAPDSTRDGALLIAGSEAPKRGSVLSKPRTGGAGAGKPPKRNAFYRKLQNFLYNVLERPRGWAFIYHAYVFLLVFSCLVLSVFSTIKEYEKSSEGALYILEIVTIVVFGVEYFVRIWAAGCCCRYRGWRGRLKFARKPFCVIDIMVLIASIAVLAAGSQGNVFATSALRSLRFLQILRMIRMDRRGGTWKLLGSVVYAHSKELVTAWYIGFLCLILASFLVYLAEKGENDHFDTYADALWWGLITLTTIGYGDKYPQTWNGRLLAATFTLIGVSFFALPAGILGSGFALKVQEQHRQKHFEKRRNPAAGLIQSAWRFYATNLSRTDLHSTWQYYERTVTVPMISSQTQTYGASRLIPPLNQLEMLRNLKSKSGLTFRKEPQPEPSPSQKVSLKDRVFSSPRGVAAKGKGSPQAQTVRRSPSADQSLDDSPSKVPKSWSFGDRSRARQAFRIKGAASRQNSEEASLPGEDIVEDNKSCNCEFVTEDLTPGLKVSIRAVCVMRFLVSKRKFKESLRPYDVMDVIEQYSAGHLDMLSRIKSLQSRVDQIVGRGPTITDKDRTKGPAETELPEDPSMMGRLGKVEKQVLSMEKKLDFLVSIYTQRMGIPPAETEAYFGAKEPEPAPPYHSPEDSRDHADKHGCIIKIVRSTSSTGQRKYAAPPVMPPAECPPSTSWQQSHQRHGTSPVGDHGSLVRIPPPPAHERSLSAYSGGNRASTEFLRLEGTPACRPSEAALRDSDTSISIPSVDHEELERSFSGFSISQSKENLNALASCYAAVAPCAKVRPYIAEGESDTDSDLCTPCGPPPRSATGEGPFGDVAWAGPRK
KCNQ2 inh: KCNQ2 (rat) channel inhibition | O88943 | CHO-K1 KCNQ2, FluxOR thallium flux, 20 min; active compounds read low | B-score at 10 µM | actives 1.1% (n = 310,000) | AID 2156;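 active = fluorescence ratio B-score at most minus 3 library SDs, with starting brightness B-score within 2 library SDs, cut at about -5.5 in these data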
The depositor's hits bear a star; i = inactive; · = not tested or not shown. This is a sample that favours compounds with a hit; in the whole collection about 1.6% have one here.

SMILES	KCNQ2 pot	KCNQ2 inh
COC(=O)c1cc(-c2c(-c3ccc4c(c3)OCO4)noc2-c2ccsc2)cc([N+](=O)[O-])c1	·	i
Cn1c2ccccc2c2cc(/C=N/NC(=O)c3cc(O)ccc3O)ccc21	-7.17	-7.17*
S=C(NCc1cccs1)Nc1ccccc1	0.61	i
Clc1ccccc1-c1nnc(-c2ccc3c(c2)OCO3)o1	0.66	i
O=C(CNC(=O)c1nc[nH]c1C(=O)N1CCc2ccccc2C1)OCc1ccccc1	-5.57	-5.57*
Cc1ccc(NC(=O)CN(C)CC(=O)Nc2ccccc2-c2ccccc2)cc1	·	i
C[C@@H](C(=O)NCC1CC1)[C@@H]1C[C@@]1(C)[C@@H](NC(=O)OCc1ccccc1)c1ccccc1	·	i
Cc1cccc2sc(NNC(=O)c3cc(=O)c4ccccc4o3)nc12	0.27	i
COc1cc(CNCc2ccccn2)ccc1OCc1ccc(Cl)c(Cl)c1	-5.92	-5.92*
CC(NC(=O)c1cccs1)C(c1cccs1)N1CCOCC1 (centres undefined)	·	i
CN1/C(=C\C=C(/C#N)C(=O)Nc2ccc(Cl)cc2)C(C)(C)c2ccccc21	·	i
CC(=O)N/N=c1\sc2ccccc2n1C	0.49	i
O=C(Nc1ccc(F)c(F)c1)c1cnc(-c2ccccc2)nc1-c1ccccc1	-5.62	-5.62*
c1ccc(OCCOCCN2CCc3ccccc3C2)cc1	0.27	i
CN(C)c1cccc(C(=O)N2CCCC(CCC(=O)NCc3ccccc3F)C2)c1 (centres undefined)	·	i
O=S(=O)(NCc1ccccc1)c1ccc(Br)s1	·	i
O=C(NC(c1ccccc1)c1ccccc1)c1ccc(=O)[nH]n1	0.82	i
COc1cc(-c2nnc(SCc3ccccc3Cl)o2)cc(OC)c1OC	-6.83	-6.83*
Cc1cc(C)n(Cc2cccc(C(=O)N/N=C/c3cccnc3)c2)n1	0.34	i
CC(=O)OC[C@H]1O[C@@H](n2ncc(=O)[nH]c2=O)[C@H](OC(C)=O)[C@@H]1OC(C)=O	0.09	i
O=C(c1ccccn1)N(Cc1ccco1)C1(C(=O)NC2CCCC2)CCCCC1	·	i
COc1cc(Cl)c(C)cc1NC(=O)COC(=O)c1cc[n+]([O-])cc1	0.88	i
CC1=C(C(=O)OC2CCCC2)C(c2ccc(C)o2)C2=C(CC(c3cccs3)CC2=O)N1 (centres undefined)	-5.7	-5.7*
CCOC(=O)N1CCN(S(=O)(=O)c2ccc(C(=O)Nc3ccc4c(c3)C(=O)NC4=O)cc2)CC1	·	i
CCCCC1(Cc2cccc([N+](=O)[O-])c2)C(=O)N(c2ccccc2)N(c2ccccc2)C1=O	-6.93	-6.93*
SMILES	KCNQ2 pot	KCNQ2 inh
O=C(/C=C/c1ccc([N+](=O)[O-])cc1)c1cccs1	·	i
CC(C)CCNC(=S)Nc1ccc(Br)cc1	5.32*	i
COc1cccc(NC(=O)c2cccc(C(=O)Nc3cccc(OC)c3)c2)c1	0.78	i
CC(C)CNC(=O)CSc1n[nH]c(=O)n1CCc1ccccc1	0.35	i
Cc1cc(/C=N/n2cnnc2)c(C)n1-c1ccc(OCc2ccc(F)cc2)cc1	-6.18	-6.18*
O=C(NCCc1ccccc1)C1CCCN1S(=O)(=O)c1ccccc1 (centres undefined)	·	i
Cc1ccc(SCCC(=O)NCCSCc2ccccc2C)cc1	-7.83	-7.83*
Fc1ccc(COc2ccc(Br)cc2CNCc2ccncc2)cc1	·	i
CN(c1ccccc1)c1cc(=O)[nH]c(=O)[nH]1	0.13	i
CN(C)S(=O)(=O)c1cccc(C(=O)Nc2ccccc2N2CCCCC2)c1	·	i
Cc1ccc(C)c2[nH]c(=O)c(C(c3nnnn3CCc3ccccc3)N3CCOCC3)cc12 (centres undefined)	-5.98	-5.98*
N#CCCN(Cc1cccnc1)C(=O)c1sc2cc(F)ccc2c1Cl	·	i
CCCCNC(=O)c1onc(CSc2cc(C)cc(C)c2)c1C(=O)NCCCC	-5.61	-5.61*
COc1cccc(OCC(=O)O)c1	·	i
CCC(C(=O)N1CCN(c2cccc(Cl)c2)CC1)c1ccccc1 (centres undefined)	-5.58	-5.58*
O=C(CCc1ccc(CCC(=O)c2cccs2)s1)c1cccs1	-6.77	-6.77*
O=C(COc1ncnc2ccccc12)Nc1cc([N+](=O)[O-])ccc1F	·	i
CCOc1ccc(CCNC(=O)c2cccc(NC3=NC4CS(=O)(=O)CC4S3)c2)cc1 (centres undefined)	·	i
Cc1c(CCO)c(=O)n(-c2ccccc2)n1S(=O)(=O)c1ccc(Cl)cc1	·	i
Cc1cc(-c2nnc(CCC(=O)N3CCN(Cc4cccc(F)c4)CC3)o2)c(C)o1	·	i
CCCCOC1(c2ccccc2)OC(=O)c2ccccc21 (centres undefined)	·	i
Cc1ccc(N(C(=O)Cc2cccs2)C(C(=O)NC2CCCCC2)c2ccccn2)cc1C (centres undefined)	-6.2	-6.2*
CC(NCC(O)COCCC12CC3CC(CC(C3)C1)C2)c1ccccc1 (centres undefined)	-7.7	-7.7*
CC(=O)C1=C(C)NC(SCC(=O)c2ccc(Cl)cc2Cl)=C(C#N)C1c1ccco1 (centres undefined)	1.42	i
CCOc1nc(Nc2ccc(OC)cc2OC)nc(OCC)n1	·	i
SMILES	KCNQ2 pot	KCNQ2 inh
CCCC(=Nc1ccccc1OC)C1=C(O)CC(c2ccccc2)CC1=O (centres undefined)	·	i
Cc1cccc(NC(=O)c2nc(-c3ccccc3)n(-c3ccccc3)n2)c1C	-8.18	-8.18*
O=C(OCC(=O)c1c[nH]c2ccccc12)c1cc(Br)ccc1O	0.36	i
O=C(Nc1ccc2c(c1)OCCO2)c1cc2sccc2n1Cc1ccc(F)cc1	-6.14	-6.14*
Cc1csc2nc(CNC(=O)c3cccc(C(F)(F)F)c3)cn12	-6.17	-6.17*
O=C(/C=C/c1ccc(-c2ccccc2[N+](=O)[O-])o1)c1ccc(Br)cc1	-7.22	-7.22*
COc1cccc(/C=N/NC(=O)c2ccoc2C)c1	·	i
Cc1cc2nccc(-c3ccc(Cl)c([N+](=O)[O-])c3)n2n1	·	i
COc1ccc(C2C(C(=O)c3cccs3)=C(O)C(=O)N2CCN2CCOCC2)c(OC)c1 (centres undefined)	1.09	i
CCCOC(=O)CSC1=C(C#N)C(c2ccccc2OCC)C(C#N)C(=O)N1 (centres undefined)	1.85	i
Cc1ccc(Cc2c(C)[nH]c(=S)[nH]c2=O)cc1	·	i
O=C(O)CCc1cc(I)c(Oc2ccc(O)c(I)c2)c(I)c1	32.1*	i
COc1ccc(C2SCC(=O)N2Cc2ccccc2)cc1 (centres undefined)	·	i
Cc1ccc(C(C#N)c2ccc(C(=O)c3ccc(F)cc3)cc2)cc1 (centres undefined)	-6.36	-6.36*
Cc1ccccc1NC(=O)CSCc1nc(N)nc(Nc2ccccc2C)n1	5.7*	i
CCOC(=O)N1CCN(C(=O)COC(=O)c2ccccc2NCCO)CC1	·	i
Cc1ccc(N(CC(O)Cn2c3ccccc3c3ccccc32)S(C)(=O)=O)cc1 (centres undefined)	·	i
C=CCOc1ccccc1CNCCc1ccc(S(N)(=O)=O)cc1	·	i
